Records with an inconclusive call do not appear. A call without a number means that no potency is given here. Calls of active or inactive are those of the source. Calls come from the whole dose curve; as a rule, active = well fitted inhibition curve with a large enough effect; inconclusive = small, poorly fitted or top-dose-only effect; inactive = flat fitted curve, though single readings scatter.
System: MCC-26
Assay: qHTS assay to identify novel small-molecules to repurpose for Merkel cell carcinoma treatment (AID 1296009); note: nearly all actives have a fitted effect of over 60% in size
Settings: MCC and control cell lines, CellTiter-Glo viability, 72 h; series mostly up to 46 µM
From the text: MCC is a rare and aggressive neuroendocrine skin cancer with limited treatment options. Approximately 80% of MCCs have the Merkel cell polyomavirus (MCPyV) DNA integrated into the host genome (virus-positive: VP-MCC) and viral oncogenes drive oncogenesis. The remaining MCCs are virus-negative (VN-MCC) and are caused by UV mutagenesis. To identify novel treatments for VP-MCC and/or VN-MCC we screened three VP-MCC cell lines (WAGA, MKL-1, MKL-2), three VN-MCC cell lines (MCC-13, MCC-26, UISO), and four immortalized, non-transformed control cell lines (HaCaT, HEK293T, CRL7250, NIH-3T3) against ~2,400 compounds in the NCGC Pharmaceutical Collection (NPC) and ~1,900 compounds in the Mechanism Interrogation PlatE (MiPE). Using cell viability as a readout (CellTiter-Glo assay) we found both overlapping and distinct drugs that can be repurposed for the treatment of VP-MCC and VN-MCC.
A high-throughput screen was conducted in 1536-well white flat bottom plates (Corning) on a Kalypsys robotic system. Cell lines WAGA, MKL-1, MKL-2, MCC-13, MCC-26, UISO, HaCaT, HEK293T, CRL7250, and NIH-3T3 were screened against 2 small molecule annotated drug libraries NPC and MIPE in dose response (8 and 11 pt. respectively) measuring cell viability after 72 hours of incubation. […] A 1,536 pintool (Kalypsys) was used to transfer 23 nL of compound in DMSO to the 1,536-well assay plates. After 72 hr incubation at 37 degree celsius, 2.5 uL of CellTiter-Glo (Promega) was dispensed into each well using a BiorapTR. Plates were incubated at room temperature for 10 min, transferred to a ViewLux (PerkinElmer) and the luminescence was recorded using an exposure time of 2 seconds. Relative luminescence units (RLUs) were normalized to in-plate controls (no cells as a positive (cytotoxicity) control, DMSO as negative control) and the normalized data was processed using NCATS in-house software.
Potency is the fitted concentration of half-maximal effect.

SMILES | Potency
CN1CCN(C(=O)O[C@H]2c3nccnc3C(=O)N2c2ccc(Cl)cn2)CC1 | inactive
Clc1ccc(CCC(Cn2ccnc2)Sc2c(Cl)cccc2Cl)cc1 (stereo not given) | inactive
COc1ccc(C(CN(C)C)C2(O)CCCCC2)cc1 (stereo not given) | inactive
COC[C@H]1OC(=O)c2coc3c2[C@@]1(C)C1=C(C3=O)C2CCC(=O)[C@@]2(C)C[C@H]1OC(C)=O (stereo not given in full) | inactive
CCCN1CCC[C@@H]2Cc3[nH]ncc3C[C@H]21 | inactive
CNC(=O)c1ccc(N2C(=S)N(c3ccc(C#N)c(C(F)(F)F)c3)C(=O)C23CCC3)cc1F | inactive
CC(=O)Nc1cc([As](=O)(O)O)ccc1O | inactive
Cc1ncc(CNC(=O)N(CCCl)N=O)c(N)n1 | inactive
CC(C)(N)Cc1ccc(Cl)cc1 | inactive
CC1=C2C[C@@H]3[C@@H](CC=C4C[C@@H](O)CC[C@@]43C)[C@@H]2CC[C@]12O[C@H]1C[C@H](C)CN[C@H]1[C@H]2C | inactive
CCOC(=O)C1(c2ccccc2)CCN(CCC(C#N)(c2ccccc2)c2ccccc2)CC1 | inactive
c1ccc(C2CC2)c(OCC2=NCCN2)c1 | inactive
CCC(C(N)=O)N1CCCC1=O (stereo not given) | inactive
CC(CCc1ccccc1)NC(C)C(O)c1ccc(O)cc1 (stereo not given) | inactive
C[C@]12CCC(=O)C(O)=C1CC[C@@H]1[C@@H]2CC[C@]2(C)C(=O)CC[C@@H]12 | inactive
Cc1ccc(-c2nc3ccc(C)cn3c2CC(=O)N(C)C)cc1 | inactive
C[C@]12CC[C@H]3[C@@H](CCC4=CC(=O)CC[C@@H]43)[C@@H]1CC[C@@H]2OC(=O)CCc1ccccc1 | inactive
CNCC(O)c1ccc(O)cc1 (stereo not given) | inactive
CC(C)CC(N(C)C)C1(c2ccc(Cl)cc2)CCC1 (stereo not given) | inactive
CCN(CC)CCN1C(=O)CN=C(c2ccccc2F)c2cc(Cl)ccc21 | inactive

SMILES | Potency
O=C(O)C(=O)c1cn(Cc2ccccc2)c2ccc(-c3ccc(OC(F)(F)F)cc3)cc12 | inactive
NCC(O)c1ccc(O)cc1 (stereo not given) | inactive
Cc1ccc(S(=O)(=O)N[C@@H](CCCCN)C(=O)CCl)cc1 | inactive
COC[C@@H](NC(C)=O)C(=O)NCc1ccccc1 | inactive
C=C1CC[C@@]2(O)[C@H]3Cc4ccc(O)c5c4[C@@]2(CCN3CC2CC2)[C@H]1O5 | inactive
Cn1cc(C2=C(c3cn(C4CCN(Cc5ccccn5)CC4)c4ccccc34)C(=O)NC2=O)c2ccccc21 | inactive
CC[C@@H](CO)NC(=O)[C@@H]1C=C2c3cccc4[nH]cc(c34)C[C@H]2N(C)C1 | inactive
CC(=O)[C@H]1CC[C@H]2[C@@H]3CC[C@H]4C[C@H](O)CC[C@]4(C)[C@H]3C(=O)C[C@]12C | inactive
Cc1ccc2c(c1)C1CN(C)CCC1N2 (stereo not given) | inactive
O=P1(NCCCl)OCCCN1CCCl (stereo not given) | inactive
N[C@@H](Cc1ccc(N(CCCl)CCCl)cc1)C(=O)O | inactive
c1ccc2c(c1)Nc1ccccc1S2 | inactive
C[C@H]1O[C@@H](O[C@H]2[C@@H](O)C[C@H](O[C@H]3[C@@H](O)C[C@H](O[C@H]4CC[C@@]5(C)[C@H](CC[C@@H]6[C@@H]5CC[C@]5(C)[C@@H](C7=CC(=O)OC7)CC[C@]65O)C4)O[C@@H]3C)O[C@@H]2C)C[C@H](O)[C@@H]1O | 42.2 nM (active)
C[C@]12C/C(=C/O)C(=O)C[C@@H]1CC[C@@H]1[C@@H]2CC[C@@]2(C)[C@H]1CC[C@]2(C)O | inactive
CCN(C(C)=O)c1cccc(-c2ccnc3c(C#N)cnn23)c1 | inactive
CC1NCCOC1c1ccccc1 (stereo not given) | inactive
CC(C)(C)CC(C)(C)c1ccc(O)cc1 | inactive
CCN(CC)C(=O)N[C@@H]1C=C2c3cccc4[nH]cc(c34)C[C@@H]2N(C)C1 | inactive
CC(C)=CC1C(C(=O)OCc2cccc(Oc3ccccc3)c2)C1(C)C (stereo not given) | inactive
NCC1(CC(=O)O)CCCCC1 | inactive
